According to PubChem BioAssay AID540321 (Johns Hopkins Ion Channel Center, 2011):
The source made the active and inactive calls.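 Rule for the calls: active = Inhibition of the Kir2.1 potassium channel over 30% at some tested dose, plus a fitted dose response curve; inactive = no Kir2.1 inhibition at any dose, or no curve fitted.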

Target: Inward rectifier potassium channel 2 (Mus musculus) (UniProt P35561)
Assay: off-target blockade of inward rectifier Kir2.1 – cell-based, FluxOR thallium flux, CRC round 2, selectivity assay for KCNK9 inhibitor project, SAR follow-up (AID 540321)
Conditions: Kir2.1-expressing cells; series mostly up to 30 µM

Chain of Inward rectifier potassium channel 2 (Mus musculus) (P35561 whole entry, looked up): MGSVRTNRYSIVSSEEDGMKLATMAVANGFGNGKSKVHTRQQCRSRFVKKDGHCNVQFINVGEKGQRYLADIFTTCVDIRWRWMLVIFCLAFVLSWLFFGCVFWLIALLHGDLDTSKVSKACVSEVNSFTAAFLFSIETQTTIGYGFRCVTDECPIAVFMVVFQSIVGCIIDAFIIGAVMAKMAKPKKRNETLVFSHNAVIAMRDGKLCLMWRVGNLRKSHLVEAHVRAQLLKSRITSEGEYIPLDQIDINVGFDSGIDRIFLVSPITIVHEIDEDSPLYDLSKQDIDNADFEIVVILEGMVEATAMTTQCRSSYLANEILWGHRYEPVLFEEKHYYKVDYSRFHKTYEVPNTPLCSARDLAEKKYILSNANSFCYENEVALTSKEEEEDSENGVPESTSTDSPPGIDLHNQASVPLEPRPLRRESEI

outcome, inactive:
COc1ccccc1C(=O)Nc1cccc(NC(=O)c2ccccc2OC)c1
Cc1cccc(C(=O)Nc2cccc(NC(=O)c3cccc(C)c3)c2)c1
CCOc1ccccc1NC(=O)c1cccc(NC(=O)c2ccccc2C)c1
O=C(Nc1cccc(NC(=O)c2ccco2)c1)c1ccccc1
CCOc1ccccc1NC(=O)c1cccc(NC(=O)C2CCCO2)c1 (stereo not given)
CC(c1ccccc1)n1c(-c2ccco2)n[nH]c1=S (stereo not given)
CCOc1ccccc1NC(=O)c1cccc(NC(=O)c2ccccc2Cl)c1
O=C(Nc1cccc(NC(=O)c2ccccc2Cl)c1)c1ccccc1
Cc1cccc(C(=O)Nc2cccc(NC(=O)c3ccccc3C(C)C)c2)c1
O=C(Nc1cccc(NC(=O)c2ccccn2)c1)c1ccccc1
COc1ccccc1NC(=O)c1cccc(NC(=O)c2ccccc2)c1
CC(C)(C)c1ccc(C(=O)Nc2cccc(NC(=O)c3ccccc3)c2)cc1
O=C(Nc1cccc(NC(=O)c2cccc(F)c2)c1)c1ccccc1
O=C(Nc1cccc(NC(=O)c2cccs2)c1)c1ccccc1
COc1ccccc1C(=O)Nc1cccc(NC(=O)c2ccccc2OC(F)(F)F)c1
CC(C1CC2CCC1C2)n1c(-c2ccccc2Cl)n[nH]c1=S (stereo not given)
CCOc1ccccc1NC(=O)c1cccc(NC(=O)C2CCCC2)c1
COc1ccc(-c2n[nH]c(=S)n2C(C)C2CC3CCC2C3)cc1 (stereo not given)
CCOc1ccccc1NC(=O)c1cccc(NC(=O)c2ccc(Cl)cc2)c1
Cc1ccc(C(=O)Nc2cccc(NC(=O)c3ccccc3)c2)cc1
CCOc1ccc(NC(=O)c2cccc(NC(=O)C3CCCC3)c2)cc1
CCOc1ccccc1NC(=O)c1cccc(NC(=O)c2ccc(OC)cc2)c1
CCOc1ccccc1NC(=O)c1cccc(NC(=O)C2CCCCC2)c1
O=C(Nc1cccc(NC(=O)c2ccc(C(F)(F)F)cc2)c1)c1ccccc1
CCOc1cccc(NC(=O)c2cccc(NC(=O)C3CCCC3)c2)c1
Cc1ccc(-c2n[nH]c(=S)n2C(C)C2CC3CCC2C3)cc1 (stereo not given)
COc1cccc(C(=O)Nc2cccc(NC(=O)c3cccc(C)c3)c2)c1
CCOc1ccccc1NC(=O)c1cccc(NC(=O)CC2CCCCC2)c1
Cc1cccc(C(=O)Nc2cccc(NC(=O)c3ccc(C(F)(F)F)cc3)c2)c1
COc1ccccc1-c1n[nH]c(=S)n1C(C)C1CC2CCC1C2 (stereo not given)
O=C(Nc1ccccc1Cl)c1cccc(NC(=O)C2CCCC2)c1
Cc1cccc(C(=O)Nc2cccc(NC(=O)c3ccc(C(C)(C)C)cc3)c2)c1
COc1cccc(OC)c1C(=O)Nc1cccc(NC(=O)c2cccc(C)c2)c1
CC(C1CC2CCC1C2)n1c(-c2cccc(Cl)c2)n[nH]c1=S (stereo not given)
CCOc1ccccc1NC(=O)c1cccc(NC(=O)c2ccccc2C(F)(F)F)c1
